The list is not random: actives were taken first. Their share in the collection is about 6%.
BCR signal inh: qHTS Assay to Find Inhibitors of Chronic Active B-Cell Receptor Signaling; ABC-DLBCL IkBa-CBG/CBR reporter, luminescence ratio, 4 h; Potency, µM (titrated, usually from 46.1 µM), usual class: inhibitors; 340,000 tested, 0.05% active; active = well fitted inhibition curve with a large enough effect in the signal ratio, with a control signal flat, not every such curve was filed as active; inconclusive = small, poorly fitted or top-dose-only effect, or effect the other way, or a change in a side signal; the % refers to the signal ratio
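TMD8 human ABC-DLBCL cells with doxycycline-inducible IκBα–green luciferase fusion and unfused red luciferase, in 0.5% FBS medium; compounds up to 46 uM, 4 h at 37C. Green/red luminescence ratio, filter-overlap corrected, fitted to concentration-response curves.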
D3 ag: qHTS of D3 Dopamine Receptor Agonist: qHTS; D3R DiscoveRx beta-arrestin cells, luminescence, 90 min; 410,000 tested, 0.58% active; max activation, %; in the data active = max activation above about 30%
Target sequence (P35462 whole entry, looked up): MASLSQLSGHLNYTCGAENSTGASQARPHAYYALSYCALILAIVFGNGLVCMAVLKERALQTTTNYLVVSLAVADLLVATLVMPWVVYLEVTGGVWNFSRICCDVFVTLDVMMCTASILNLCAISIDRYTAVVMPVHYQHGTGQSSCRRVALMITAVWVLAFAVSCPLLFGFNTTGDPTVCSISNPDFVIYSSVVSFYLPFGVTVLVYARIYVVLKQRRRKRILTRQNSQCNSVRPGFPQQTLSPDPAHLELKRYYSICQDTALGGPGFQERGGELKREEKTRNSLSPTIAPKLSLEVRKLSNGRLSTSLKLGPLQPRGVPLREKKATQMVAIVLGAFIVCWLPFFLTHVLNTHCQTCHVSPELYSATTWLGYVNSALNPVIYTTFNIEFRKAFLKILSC
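Cells at 1500/well, incubated overnight, then treated with pinned compounds (dopamine as control) for 90 min at 37 degrees C. DiscoveRx reagent added for 30 - 60 minutes at room temperature; luminescence read.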
DRD3 antagonist: qHTS of D3 Dopamine Receptor Antagonist: qHTS. D(3) dopamine receptor (Homo sapiens), P35462. D3R cells, DiscoveRx beta-arrestin luminescence, antagonist mode; active compounds read low. max response, negative = inhibition, %. 360,000 tested, 2.5% active. AID 652054, 2013; in the data active = max response below about -50%; inconclusive = no clear call, values can overlap the other calls
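Cells plated overnight at 1500 cells/well, then exposed to library compounds with dopamine controls for 90 minutes at 37 degrees C. DiscoveRx reagent added for 30–60 minutes at room temperature; luminescence read, quantitative HTS format.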
D1 antag: Antagonist of Human D 1 Dopamine Receptor: qHTS; D(1A) dopamine receptor (Homo sapiens), P21728; HEK293 TREx D1 cells, calcium flux, dopamine EC80; active compounds read low; activity change, negative = inhibition, % at 10 µM; 360,000 tested, 3.2% active; in the data active = activity change below about -30%
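Cells carrying a force-coupled, tetracycline-inducible human D1 receptor report calcium flux. Each well gets a 10 s baseline, compound with 180 s monitoring, then an EC80 dopamine stimulus with a second 180 s kinetic read.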
D1 ag: Allosteric Agonists of the Human D1 Dopamine Receptor: qHTS. activation, % at 2 µM. D(1A) dopamine receptor (Homo sapiens), P21728. HEK293 T-REx D1 cells, calcium flux, agonist mode. 360,000 tested, 1% active. AID 504660, 2011; in the data active = activation above about 30%
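Tetracycline-induced HEK293 TREx D1 cells, force-coupled to calcium signalling, were dye-loaded with a no-wash calcium kit. Compound was pin-added after a 10 s baseline. Fluorescence was read kinetically at 1 cycle/s for 180 s, with calcium rises flagged as agonism.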
D1 potentiator: Potentiators of Human D1 Dopamine Receptor: qHTS; 360,000 tested, 0.036% active; D(1A) dopamine receptor (Homo sapiens), P21728; HEK293 TREx D1 cells, calcium flux, dopamine EC20 potentiation; potentiation, % at 10 µM; in the data active = potentiation above about 30%
Hits are given with their value; – = inactive; ? = inconclusive; · = no result shown.

SMILES	BCR signal inh	D3 ag	DRD3 antagonist	D1 antag	D1 ag	D1 potentiator
Cc1ccc(-c2ccc(=O)n(CCC(=O)NCCc3ccccc3)n2)cc1	?	–	·	–	–	–
COc1ccc(-c2ccc(N3C(c4cc(OC)cc(OC)c4)=Cc4ccc(OC)cc4C3CC(C)=O)cc2)cc1 (stereo not given)	·	–	–	·	·	·
S=C(NCCc1ccc(Cl)cc1)NC1CCCC1	?	–	–	–	–	–
CC(=O)N1CCC(C(=O)N2c3ccccc3N=C(c3ccc(C(F)(F)F)cc3)C2C(=O)NC(C)(C)C)CC1 (stereo not given)	·	–	–	·	·	·
CC(C)C(=O)NNC(=O)CSc1ncnc2c1cnn2-c1ccccc1Cl	?	–	–	–	–	–
Fc1cccc(CSc2ccc(-c3ccc4c(c3)OCO4)nn2)c1	?	–	–	–	–	–
CN1CCN(c2cc3c(nn2)Oc2ccccc2N3C)CC1	·	–	·	·	·	·
Cc1cccc(C(=O)OCc2cc(=O)n3nc(C4CC4)sc3n2)c1	·	–	·	-31	–	–
C[C@H](CO)N1C[C@H](C)[C@H](CN(C)C(=O)Nc2ccnc(N3CCOCC3)c2)OCc2cnnn2CCCC1=O	·	–	–	·	·	·
COc1cc(Cl)c(C)cc1NS(=O)(=O)c1c(C)nc2sccn2c1=O	·	–	·	-44.5	–	–
N#Cc1nc(Nc2cccc(C(F)(F)F)c2)nc(NC2CCCC2)n1	·	·	·	–	–	–
CN(C)S(=O)(=O)c1ccc(Cl)c(NC(=O)CN2CCN(Cc3ccc4c(c3)OCO4)CC2)c1	–	–	–	-58	–	–
COc1ccc(C(CCNCc2ccc(OC(C)C)cc2)C(C)C)cc1 (stereo not given)	–	–	–	–	31	–
COc1cn(-c2ccccc2)nc1C(=O)Nc1ccccc1	?	–	–	–	–	–
COc1cc(OC)c(CN2CCC(Cc3ccccc3)CC2)cc1Br	–	–	?	-42.8	–	–
CN1CCN(c2ncc3c(n2)CCN(Cc2ccc(Br)s2)C3)CC1	·	–	·	-41	–	–
Cc1cccc(C)c1NC(=O)c1cc(S(=O)(=O)N2CCc3ccccc32)cn1C	–	–	?	-47	–	–
O=[N+]([O-])c1ccc(COc2ccccc2/C=N/O)cc1	?	–	–	-49.4	–	–
O=C(Cn1ncc2ccsc2c1=O)N1CCN(c2ccccc2)CC1	·	–	·	–	–	–
COc1cccc(NS(=O)(=O)c2c(C)n(C)c(=O)n(C)c2=O)c1	–	–	–	–	–	–
CCC(=O)Nc1nc2ccccc2n1CCN(C)C	–	–	-81	–	–	–
CCOC(=O)c1cc(-c2ccc(C)cc2)n(CC(=O)Nc2ccc(OC)cc2OC)c1C	·	–	·	–	–	–
C=CC1=C2C=C(C3CC3)N(CCCN(CC)CC)C=C2C(=O)C(C)(OC(=O)c2ccco2)C1=O (stereo not given)	·	46.2	–	·	·	·
O=C(NCc1ccccc1)C(=O)NCC(c1ccco1)N1CCN(c2ccccc2F)CC1 (stereo not given)	?	–	–	–	–	–
CCOCCc1nn2c(=O)cc(COC(=O)c3ccccc3OC)nc2s1	·	–	·	-32	–	–
SMILES	BCR signal inh	D3 ag	DRD3 antagonist	D1 antag	D1 ag	D1 potentiator
Cc1c(Cl)cccc1NC(=O)CSc1cc(-c2ccccc2)ncn1	·	–	·	–	–	–
Clc1ccc(/C=N/NC2=Nc3cccc4cccc2c34)cc1	?	–	–	-33.1	–	–
Cc1ccc(/C=C/C(=O)O)cc1S(=O)(=O)NCc1ccco1	?	41	–	–	–	–
CCc1cc(C(=O)c2ccc(Br)cc2)c(NC(=O)CN(CC)CC)s1	–	–	-62	–	–	–
CC(C)c1ccccc1OCC(=O)N(C)CC(=O)Nc1ccc(F)cc1	–	–	-58	–	–	–
CN(CC(=O)Nc1cccc(F)c1)C(=O)c1csc2c1CCCC2	–	–	–	–	33.0	–
Cc1cccc(CN2C(=O)CC(c3ccc(Cl)cc3)c3c(C)nn(-c4nc(C)cc(C)n4)c32)c1 (stereo not given)	·	–	·	–	–	–
Cc1cccc(Nc2n[nH]c(=S)s2)c1C	?	–	–	–	–	–
CCOCCCn1c(=N)c(C(=O)NCc2cccnc2)cc2c(=O)n3cc(C)ccc3nc21	·	–	·	–	34.0	–
CCCCN(CC)CCCNC(=O)c1nn(-c2ccc(OC)cc2)c(=O)c2c1c1ccccc1n2C	·	–	·	–	–	–
Cc1ccc(Nc2nc(N)nc(CCl)n2)cc1	–	–	–	–	–	–
COc1ccc(C(CNC(=O)c2ccc(S(=O)(=O)N3CC(C)CC(C)C3)cc2)N(C)C)cc1 (stereo not given)	?	–	-62.8	·	·	·
COc1ccccc1OCC(O)Cn1c(=N)n(Cc2ccccc2)c2ccccc21 (stereo not given)	?	–	–	-61.5	47.3	–
COc1ccc(-c2cc(C(F)(F)F)n3nc(C(=O)N4CCCC4)cc3n2)cc1	–	–	–	–	–	–
N#Cc1ccccc1Cn1c(=O)n(-c2ccc(F)c(Cl)c2)c(=O)c2sccc21	·	–	·	–	–	–
COc1ccc(NC(=O)c2n[nH]c(=O)c3ccccc23)cc1S(=O)(=O)N1CCCCC1	–	–	–	-39	–	–
Cc1ccc(CNc2ccc(O)cc2)cc1	?	–	-53.5	–	–	–
COc1ccc(-c2cc3nc(C)c(CCC(=O)N4CCN(c5ccccc5F)CC4)c(C)n3n2)c(OC)c1	·	–	·	–	–	–
FC(F)(F)c1nnc(Nc2ccc(Cl)cc2)s1	–	–	–	-30.0	–	–
NC(=O)c1ccc(NC(=O)COC(=O)CCC2CCCC2)cc1	·	–	–	·	·	·
CN1CCN(C(=O)c2cc3nc(-c4ccc(F)cc4)cc(C(F)(F)F)n3n2)CC1	–	–	-52	–	–	–
CC(=O)N1Cc2cc(C(=O)NCC(F)(F)F)nc(-c3cccc(-c4cc5ccccc5o4)c3)c2[C@@H]1CCO	·	55	–	·	·	·
CCOC(=O)/C(=C/c1ccc(OC(F)F)cc1)C1=Nn2c(nnc2-c2ccc(Cl)cc2)SC1	·	–	-62	·	·	·
C[C@@H]1CN([C@H](C)CO)C(=O)CCCn2nncc2CO[C@@H]1CN(C)S(=O)(=O)c1ccc(C#N)cc1	·	–	–	·	·	·

High-throughput results deposited in PubChem BioAssay by National Center for Advancing Translational Sciences (NCATS).
